According to PubChem BioAssay (EPA / NIEHS):
Values joined by “and” are separate entries in the source; they are usually repeats but may differ in a detail not shown here. Identical values can stand only once. Some compounds were tested as several samples or in several runs, with calls that do not always agree. Active and inactive are the calls of the source. Rule for the calls: active = hit-call score of the fitted dose curve at least 0.9, where 1 is the maximum; inactive = score below 0.9.

Legend:
[1] = BSK_hDFCGF_SRB: Viability Assessment in the BioMAP Diversity Plus: hDFCGF Assay (AID 2283061); details: primary human foreskin fibroblasts;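 note: cells exposed to compound for 24 h before the read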
Outline: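 Human foreskin fibroblasts in 96-well plates were treated 24 h. Total protein was measured by 0.1% SRB staining after 10% TCA fixation, read at 560 nm. Data were fitted bidirectionally against DMSO.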

[2] = read-out: TIMP metallopeptidase inhibitor 1 (TIMP1), TIMP1 (gene 7076); assay: BSK_hDFCGF_TIMP1: BioMAP Diversity Plus: hDFCGF Assay for TIMP metallopeptidase inhibitor 1 (TIMP1) Biomarker Activity (AID 2283062); details: primary human foreskin fibroblasts; actives raise or lower the signal
Outline: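 Human foreskin fibroblast primary cultures dosed for 24 h; secreted/surface TIMP-1 quantified by ELISA. Bidirectional curve fitting against DMSO baseline; cytotoxicity tracked in parallel cultures by SRB total-protein staining.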

[3] = read-out: Monokine induced gamma interferon (MIG), CXCL9 (gene 4283); assay: BSK_hDFCGF_MIG: BioMAP Diversity Plus: hDFCGF Assay for Monokine induced gamma interferon (MIG) Biomarker Activity (AID 2283063); details: primary human foreskin fibroblasts; actives raise or lower the signal
Outline: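 MIG/CXCL9 measured by ELISA 24 h after dosing primary human skin fibroblasts. Activity fitted in both directions against DMSO controls. Cytotoxicity was checked in parallel cultures by SRB staining read at 560 nm.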

[4] = read-out: Matrix Metallopeptidase 1 (MMP1), MMP1 (gene 4312); assay: BSK_hDFCGF_MMP1: BioMAP Diversity Plus: hDFCGF Assay for Matrix Metallopeptidase 1 (MMP1) Biomarker Activity (AID 2283064); details: primary human foreskin fibroblasts; actives raise or lower the signal
Outline: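 Primary human foreskin fibroblasts exposed to chemicals for 24 h; MMP1 measured by ELISA. Cytotoxicity tracked by SRB staining in parallel cultures; bidirectional fit relative to DMSO.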

[5] = read-out: Vascular cell adhesion molecule 1 (VCAM1), VCAM1 (gene 7412); assay: BSK_hDFCGF_VCAM1: BioMAP Diversity Plus: hDFCGF Assay for Vascular cell adhesion molecule 1 (VCAM1) Biomarker Activity (AID 2283065); details: primary human foreskin fibroblasts; actives raise or lower the signal;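 for AC50: VCAM-1 protein level quantified by ELISA after 24 h chemical exposure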
Outline: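 Human foreskin fibroblast primary cells dosed with chemical, VCAM-1 measured by ELISA at 24 h. Bidirectional curve fitting relative to DMSO as negative control/baseline.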

[6] = read-out: Intercellular Adhesion Molecule 1 (ICAM1), ICAM1 (gene 3383); assay: BSK_KF3CT_ICAM1: BioMAP Diversity Plus: KF3CT Assay for Intercellular Adhesion Molecule 1 (ICAM1) Biomarker Activity (AID 2283067); details: primary human keratinocytes with fibroblasts; actives raise or lower the signal
Outline: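 Human keratinocyte–foreskin fibroblast co-culture was treated for 24 h. Cell-surface ICAM-1 was quantified by ELISA, fitted bidirectionally relative to DMSO. Cytotoxicity was checked in parallel cultures by SRB total-protein staining.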

[7] = read-out: Interferon-gamma inducible Protein 10 (IP10), CXCL10 (gene 3627); assay: BSK_KF3CT_IP10: BioMAP Diversity Plus: KF3CT Assay for Interferon-gamma inducible Protein 10 (IP10) Biomarker Activity (AID 2283068); details: primary human keratinocytes with fibroblasts; actives raise or lower the signal
Outline: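 KF3CT co-culture (keratinocytes + foreskin fibroblasts), 24 h compound, IP-10 by ELISA; bidirectional fit vs DMSO baseline.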

[8] = BSK_KF3CT_SRB: Viability Assessment in the BioMAP Diversity Plus: KF3CT Assay (AID 2283069); details: primary human keratinocytes with fibroblasts;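 note: total protein by sulforhodamine B staining as a cytotoxicity measure; read 24 h after compound addition; fitted for both signal gain and loss against DMSO baseline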
Outline: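 Human keratinocyte and foreskin fibroblast co-culture exposed to chemical for 24 h. Total protein measured in parallel cultures by 0.1% sulforhodamine B staining after 10% TCA fixation, read at 560 nm; bidirectional fit relative to DMSO.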

[9] = read-out: Interleukin-1 alpha (IL1a), IL1A (gene 3552); assay: BSK_KF3CT_IL1a: BioMAP Diversity Plus: KF3CT Assay for Interleukin-1 alpha (IL1a) Biomarker Activity (AID 2283070); details: primary human keratinocytes with fibroblasts; actives raise or lower the signal
Outline: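 Primary human keratinocyte plus foreskin fibroblast co-culture, dosed and measured at 24 h in 96-well plates. IL-1a level quantified by ELISA; bidirectional fit relative to DMSO.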

[10] = read-out: TIMP metallopeptidase inhibitor 2 (TIMP2), TIMP2 (gene 7077); assay: BSK_KF3CT_TIMP2: BioMAP Diversity Plus: KF3CT Assay for TIMP metallopeptidase inhibitor 2 (TIMP2) Biomarker Activity (AID 2283071); details: primary human keratinocytes with fibroblasts; actives raise or lower the signal
Outline: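 Human primary keratinocyte/foreskin fibroblast co-culture dosed with chemical and sampled at 24 h. TIMP-2 levels quantified by ELISA; bidirectional fitting against DMSO negative control as baseline.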

[11] = read-out: Transforming growth factor beta 1 (TGFb1), TGFB1 (gene 7040); assay: BSK_KF3CT_TGFb1: BioMAP Diversity Plus: KF3CT Assay for Transforming growth factor beta 1 (TGFb1) Biomarker Activity (AID 2283072); details: primary human keratinocytes with fibroblasts; actives raise or lower the signal
Outline: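 Human keratinocyte plus foreskin fibroblast primary co-culture, dosed with chemical for 24 h. TGF-b1 quantified by ELISA. Activity fitted bidirectionally against DMSO negative control as baseline.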

[12] = read-out: C-C motif chemokine 2 (Homo sapiens) (UniProt P13500); assay: BSK_KF3CT_MCP1: BioMAP Diversity Plus: KF3CT Assay for Monocyte Chemoattractant Protein 1 (MCP1/CCL2) Biomarker Activity (AID 2283073); details: primary human keratinocytes with fibroblasts; actives raise or lower the signal
Outline: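 Human keratinocyte–foreskin fibroblast co-culture; MCP-1 measured by ELISA 24 h after dosing. Bidirectional fit vs DMSO; cytotoxicity tracked by SRB total protein in parallel cultures.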

[13] = read-out: Matrix Metallopeptidase 9 (MMP9), MMP9 (gene 4318); assay: BSK_KF3CT_MMP9: BioMAP Diversity Plus: KF3CT Assay for Matrix Metallopeptidase 9 (MMP9) Biomarker Activity (AID 2283074); details: primary human keratinocytes with fibroblasts; actives raise or lower the signal;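 for AC50: MMP9 protein level quantified by ELISA in the co-culture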
Outline: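 Human keratinocyte and foreskin fibroblast co-culture exposed to chemicals for 24 h; MMP9 biomarker measured by ELISA, bidirectional fitting relative to DMSO; cytotoxicity tracked by SRB total protein staining in parallel cultures.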

[14] = read-out: urokinase plasminogen activator (uPA), PLAU (gene 5328); assay: BSK_KF3CT_uPA: BioMAP Diversity Plus: KF3CT Assay for urokinase plasminogen activator (uPA) Biomarker Activity (AID 2283075); details: primary human keratinocytes with fibroblasts; actives raise or lower the signal
Outline: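 Primary human keratinocyte/foreskin fibroblast co-culture exposed to chemical; uPA measured by ELISA at 24 h. Bidirectional fit versus DMSO, with parallel SRB total-protein staining for cytotoxicity.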

CD40, CD40 (gene 958) = assay: BSK_LPS_CD40: BioMAP Diversity Plus: LPS Assay for CD40 Biomarker Activity (AID 2283076); details: primary human HUVEC with PBMC; actives raise or lower the signal
Outline: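 HUVEC plus PBMC co-culture stimulated with LPS; CD40 quantified by ELISA 24 h after compound dosing. Fitting was bidirectional relative to DMSO. SRB staining of parallel cultures flagged overt cytotoxicity.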

[15] = read-out: E-selectin (Homo sapiens) (UniProt P16581); assay: BSK_LPS_Eselectin: BioMAP Diversity Plus: LPS Assay for Eselectin Biomarker Activity (AID 2283077); details: primary human HUVEC with PBMC; actives raise or lower the signal
Outline: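 Human umbilical vein endothelial cells co-cultured with PBMC under LPS stimulation; cell-surface E-selectin measured by ELISA 24 h after dosing. Change in either direction versus DMSO, with SRB total-protein staining in parallel cultures for cytotoxicity.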

[16] = read-out: Interleukin-8 (IL8), CXCL8 (gene 3576); assay: BSK_LPS_IL8: BioMAP Diversity Plus: LPS Assay for Interleukin-8 (IL8) Biomarker Activity (AID 2283078); details: primary human HUVEC with PBMC; actives raise or lower the signal
Outline: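 Human umbilical vein endothelial cells co-cultured with PBMC, LPS-stimulated, exposed to compound for 24 h. IL-8 quantified by ELISA; fitted in both directions against DMSO, with SRB total-protein staining of parallel cultures for cytotoxicity.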

[17] = BSK_LPS_SRB: Viability Assessment in the BioMAP Diversity Plus: LPS Assay (AID 2283079); details: primary human HUVEC with PBMC;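 note: total protein by sulforhodamine B absorbance as a cytotoxicity measure; measured one day after compound addition; fitted in both directions against DMSO so loss or gain of signal counts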
Outline: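 Co-culture of human umbilical vein endothelial cells and PBMC, read 24 h after dosing. Total protein by 0.1% SRB staining after 10% TCA fixation, absorbance at 560 nm; bidirectional fit against DMSO.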

[18] = read-out: Interleukin-1 alpha (IL1a), IL1A (gene 3552); assay: BSK_LPS_IL1a: BioMAP Diversity Plus: LPS Assay for Interleukin-1 alpha (IL1a) Biomarker Activity (AID 2283080); details: primary human HUVEC with PBMC; actives raise or lower the signal
Outline: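 Human umbilical vein endothelial cells co-cultured with PBMC and stimulated with LPS; IL-1a measured by ELISA 24 h after dosing. Bidirectional fitting against DMSO; cytotoxicity checked by SRB staining in parallel cultures.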

[19] = read-out: Plasminogen activator inhibitor-1 (PAI1), SERPINE1 (gene 5054); assay: BSK_hDFCGF_PAI1: BioMAP Diversity Plus: hDFCGF Assay for Plasminogen activator inhibitor-1 (PAI1) Biomarker Activity (AID 2283066); details: primary human foreskin fibroblasts; actives raise or lower the signal
Outline: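 Human foreskin fibroblasts in the hDFCGF system were dosed with compound for 24 h; PAI-1 was quantified by ELISA. Bidirectional curve fitting used DMSO as negative control and baseline.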

Measured: AC50

Sequence of E-selectin (Homo sapiens) (P16581 whole entry, looked up): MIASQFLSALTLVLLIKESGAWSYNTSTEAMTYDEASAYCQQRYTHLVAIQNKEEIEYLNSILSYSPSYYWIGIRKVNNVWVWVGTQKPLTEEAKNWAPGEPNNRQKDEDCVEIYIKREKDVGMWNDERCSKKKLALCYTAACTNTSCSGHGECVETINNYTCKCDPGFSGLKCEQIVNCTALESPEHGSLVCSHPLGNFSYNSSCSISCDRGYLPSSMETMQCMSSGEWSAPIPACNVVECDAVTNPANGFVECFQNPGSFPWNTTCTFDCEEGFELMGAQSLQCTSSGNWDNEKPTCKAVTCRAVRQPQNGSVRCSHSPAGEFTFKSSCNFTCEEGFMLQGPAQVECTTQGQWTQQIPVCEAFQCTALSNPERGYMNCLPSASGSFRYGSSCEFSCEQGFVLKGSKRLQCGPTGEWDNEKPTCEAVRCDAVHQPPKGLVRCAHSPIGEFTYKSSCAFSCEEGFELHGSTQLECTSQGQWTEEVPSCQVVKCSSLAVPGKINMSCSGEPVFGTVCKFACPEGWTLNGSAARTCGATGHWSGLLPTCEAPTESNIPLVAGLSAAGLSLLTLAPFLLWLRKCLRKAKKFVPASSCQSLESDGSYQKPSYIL

CC1COC(Cn2cncn2)(c2ccc(Oc3ccc(Cl)cc3)cc2Cl)O1 (stereo unspecified)
active: [1] 32.5 µM | [2] 30.4 µM | [3] 31.1 µM | [4] 33.8 µM | [5] 30.8 µM | [6] 38.2 µM | [7] 34.7 µM | [8] 33.7 µM | [9] 38 µM | [10] 26.7 µM | [11] 34.5 µM | [12] 34.4 µM | [13] 31.1 µM | [14] 33.9 µM | CD40, CD40 (gene 958) 17.3 µM | [15] 20 µM | [16] 28.6 µM | [17] 28.8 µM | [18] 32 µM

COC(=O)C(C)Oc1ccc(Oc2ccc(Cl)cc2Cl)cc1 (stereo unspecified)
active: [6] 25.1 µM | [7] 25.4 µM and 20 µM | [9] 5.15 µM | [13] 20 µM | [14] 21.1 µM and 31.6 µM | CD40, CD40 (gene 958) 29.2 µM and 34.7 µM
inactive: [2] | [3] | [4] | [5] | [19] | [6] | [7] | [8] | [9] | [10] | [11] | [12] | [13] | [14] | CD40, CD40 (gene 958) | [15] | [16] | [17] | [18]

OC(c1ccc(Cl)cc1)(c1cncnc1)c1ccccc1Cl (stereo unspecified)
active: [4] 11.5 µM | [19] 16.6 µM | CD40, CD40 (gene 958) 15.8 µM | [17] 23.2 µM
not listed: [1]
inactive: all other assays above

CC(C)(C)c1ccc(CSc2cnn(C(C)(C)C)c(=O)c2Cl)cc1
inactive: [1] | [2] | [3] | [4] | [6] | [11] | [15]
active: [5] 31.6 µM | [7] 31.3 µM | [8] 20 µM | [9] 6.93 µM | [10] 22.9 µM | [12] 20 µM | [13] 18.6 µM | [14] 4.28 µM | CD40, CD40 (gene 958) 8.25 µM | [16] 3.16 µM | [17] 7.73 µM | [18] 20 µM

CCc1nn(C)c(C(=O)NCc2ccc(C(C)(C)C)cc2)c1Cl
active: [2] 32.1 µM | [3] 33.7 µM | [4] 32.2 µM | [5] 20 µM | [19] 15.5 µM | [6] 32.9 µM | [7] 18.7 µM | [8] 32.4 µM | [9] 29.5 µM | [10] 27.7 µM | [12] 27.1 µM | [13] 30.6 µM | [14] 35.4 µM | CD40, CD40 (gene 958) 24.3 µM | [15] 20 µM | [16] 20 µM | [17] 30 µM | [18] 33 µM
inactive: [11]
